Hits are enriched below; roughly 2.4% of the tested compounds scored in any of these assays.
D2 ag-1: activates the human D2 dopamine receptor | P14416 | HEK293 T-REx D2 cells, calcium flux agonist mode | activation, % at 2 µM | actives 0.53% (n = 340,000);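 active = activation over 3 SD above normal in the single-dose calcium agonist read, cut at about 30% in these data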; also: 0% is about no effect
Target sequence (P14416 whole entry, looked up): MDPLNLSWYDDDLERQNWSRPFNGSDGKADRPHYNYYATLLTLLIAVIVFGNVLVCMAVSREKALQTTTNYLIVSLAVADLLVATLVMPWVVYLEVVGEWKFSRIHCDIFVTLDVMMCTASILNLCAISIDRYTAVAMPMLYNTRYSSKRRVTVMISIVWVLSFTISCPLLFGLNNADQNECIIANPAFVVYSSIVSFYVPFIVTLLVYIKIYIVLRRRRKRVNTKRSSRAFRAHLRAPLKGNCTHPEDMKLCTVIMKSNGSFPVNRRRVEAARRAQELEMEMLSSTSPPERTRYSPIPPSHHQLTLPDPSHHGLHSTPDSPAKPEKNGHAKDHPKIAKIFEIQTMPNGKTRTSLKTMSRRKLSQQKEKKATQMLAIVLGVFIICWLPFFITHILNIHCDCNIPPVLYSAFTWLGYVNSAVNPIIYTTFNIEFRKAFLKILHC
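In this primary screen, compounds producing a positive calcium signal within 180 s of addition to tetracycline-induced, force-coupled HEK293 Trex D2 cells are flagged; cells are dye-loaded with a no-wash calcium kit beforehand.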
D2 antag: antagonizes the human D2 dopamine receptor | P14416 | HEK293 TREx D2 cells, calcium flux, dopamine EC80 | inhibition, % at 10 µM | actives 2% (n = 340,000); in the data active = inhibition above about 30%; inactive = below that, where a call was filed; also: 0% is about no effect
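Calcium mobilization kinetics were recorded at 1 s intervals in tetracycline-induced HEK293 T-REx D2 cells, first for 180 s after compound addition and then 180 s after EC80 dopamine.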
D2 ag-2: agonists of human D2 dopamine receptor (beta-arrestin); DiscoveRx PathHunter D2 beta-arrestin, luminescence, 90 min; 100% = 57 uM dopamine signal; activation, % (test concentration not listed); actives 0.084% (n = 360,000); AID 624465; in the data active = activation above about 40%; inconclusive = between about 15% and that limit
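DiscoveRx PathHunter D2 beta-arrestin cells (2,100/well) attached overnight, then compound-stimulated 90 min at 37 C in HBSS/10 mM HEPES/0.1% Tween-20 buffer; beta-galactosidase complementation read by luminescence after 1 h at ambient temperature. Dopamine 57 uM final (EC100) as control.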
D2 PAM-1: potentiates the human D2 dopamine receptor allosterically | P14416 | DiscoveRx D2 beta-arrestin cells, luminescence, 90 min; 100% = 57 uM dopamine signal | potentiation, % (no concentration beside the values) | actives 0.23% (n = 360,000) | AID 624464; in the data active = potentiation above about 50%; inconclusive = mostly about 30% to 49%
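D2 cells co-treated with compound plus 50 nM dopamine (EC20) for 90 min at 37 deg C to detect potentiation. Beta-arrestin recruitment was read as enzyme-fragment luminescence after 1 h at ambient temperature. Full response was set by 57 uM dopamine.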
D2 PAM-2: positively modulates the human D2 dopamine receptor allosterically; HEK293 T-REx D2, calcium flux, EC20 dopamine potentiation; potentiation, % at 10 µM; AID 485347; actives 0.34% (n = 340,000);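 active = potentiation over 3 SD above the plate norm, cut at about 30% in these data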; also: 0% is about no effect
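Tetracycline-induced Hek293 Trex D2 cells, force-coupled to calcium, loaded with no-wash calcium dye. Compound added with 180 s kinetic read for agonism, then EC20 dopamine and a further 180 s read for potentiation.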
Active calls of the source: *; ? = inconclusive; / = no result shown.

SMILES	D2 ag-1	D2 antag	D2 ag-2	D2 PAM-1	D2 PAM-2
Cc1ccc(NC(=O)/C(C#N)=C(\N)C(Cl)(Cl)Cl)nc1	0	33*	0	1	19
CCOC(=O)c1nc2nc(-c3cccs3)cc(C(F)(F)F)n2n1	2	-4	3	-8	13
O=C(OCn1nnc2ccccc2c1=O)c1cc2ccccc2o1	1	69*	0	-5	8
CCOC(=O)c1c(C)[nH]c(C)c1S(=O)(=O)N(C)CC(=O)Nc1ccc(OC)cc1	/	/	/	/	0
O=C1c2cccc(O)c2C(=O)c2c(O)cc(CO)cc21	/	/	14	89*	/
Cc1[nH]c2ccc(C(=O)NCCCN(C)C3CCCCC3)cc2c1C	0	34*	-5	-40	-27
O=C(NCCCN1CCCCC1)c1ccc2c(c1)ncn2C1CCCC1	0	30*	-4	-25	-4
CC(C)Cc1ccc(C(C)C(=O)Nc2ccc(O)cc2)cc1 (centres undefined)	19	39*	5	3	-8
CCC(Sc1nnc(C)n2c1cc1occc12)C(=O)Nc1ccccc1F (centres undefined)	1	/	/	/	3
O=S(=O)(Cc1ccccc1)Nn1cnnc1	0	31*	-1	-4	7
CCc1cccc(NC(=O)Cn2c(=O)n3nc(-c4cccc(F)c4)nc3c3ccccc32)c1	19	/	/	/	-7
CN(Cc1ccccc1)C(=O)Cc1ccccc1	1	2	-1	0	17
CCOc1ccc(/C=C/c2nc(C#N)c(NC(C)c3ccccc3)o2)cc1 (centres undefined)	-1	/	/	/	8
CN(c1ccc(C(=O)NCc2ccccn2)cc1)S(=O)(=O)c1ccc(Cl)cc1	0	-3	-2	-9	2
Nc1ccc(N(CCO)CCO)cc1	3	12	?	64*	5
Cc1ccccc1-n1c2nc(=O)[nH]c(=O)c-2cc2c(Cl)cccc21	/	/	/	/	-5
CCOc1ccc(-c2nnc(N)s2)cc1	0	1	-1	-9	74*
Cc1ccc(S(=O)(=O)Nc2ccc3c(c2)nc(CCN2CCCCC2)n3C)cc1	0	20	-4	-9	-27
CCn1cnc2c(cnn2-c2ccccc2)c1=O	-1	26	0	-3	-9
COc1ccccc1NCC(O)COc1ccc(C(C)(C)C)cc1 (centres undefined)	0	7	4	1	0
CCOc1ccc2ccccc2c1/C=N\NC(=O)c1ccc([N+](=O)[O-])cc1	0	39*	14	-12	-21
COc1ccccc1NC(=O)Nc1cc(F)ccc1F	0	32*	-2	-4	-5
CCOC(=O)N1CCC(NCCNC(=O)c2ccc(F)cc2)CC1	5	66*	-1	-21	-25
Cc1ccc(CN2CCN(CC(=O)NC(C)CCc3ccccc3)C2=O)cc1 (centres undefined)	-1	-21	-1	0	30*
CC1CCCCN1C(=O)C12CCC(C)(/C(=N/O)C1)C2(C)C (centres undefined)	1	35*	-2	0	0
SMILES	D2 ag-1	D2 antag	D2 ag-2	D2 PAM-1	D2 PAM-2
CC(=O)c1ccc(N2CCN(C(=O)NCc3noc4ccc(C)cc34)CC2)cc1	-1	/	/	/	-1
CN(CCOc1ccccc1)CCOc1ccccc1	-1	37*	-1	-14	-47
O=C(Cc1ccc([N+](=O)[O-])cc1)Nc1ccc(Cl)cc1	2	15	13	-9	-16
O=C(O)c1cccnc1C(=O)N1CCc2c([nH]c3ccccc23)C1C(F)(F)F (centres undefined)	-2	-16	4	-52	6
COc1cc(C=O)cc(Br)c1OCC(N)=O	-1	34*	-6	-9	1
CCOC(=O)c1ccccc1NC(=O)Cn1c(=O)n(Cc2nc(-c3ccccc3)no2)c(=O)c2ccccc21	1	/	/	/	-4
COc1ccc(N2CCN(S(=O)(=O)c3ccc(OC)c(-c4noc(C)n4)c3)CC2)cc1	0	/	/	/	-10
CCCCOc1ccc(C(=O)Nc2onc3c2CCCC3)cc1	/	/	/	/	-23
CCCCN(C(=O)Cc1cccc(F)c1)c1c(N)n(CCC)c(=O)[nH]c1=O	2	37*	0	0	6
CCn1cc2nc(SCC(=O)Nc3cccc(Cl)c3C)n(Cc3ccc(Cl)cc3)c(=O)c2n1	1	/	/	/	-6
CCC(=O)N1c2ccccc2CC1C(=O)NCCc1ccccc1Cl (centres undefined)	1	/	/	/	-3
C=CCc1cccc2cc(C(=O)NCCc3c(C)[nH]c4c(C)cccc34)c(=O)oc12	0	/	/	/	-4
N#CC1=C(N)NC(SCc2ccc(Br)cc2)=C(C#N)C12CCCCC2	/	/	4	-4	/
O=C(Nc1cccc(-c2nc3ncccc3o2)c1)c1ccc(-c2cccc(Cl)c2Cl)o1	-2	/	/	/	5
Cc1cc2c([nH]c3ccccc32)c2c1OC(C)(C)C=C2	0	43*	15	-14	14
COc1cccc(CNC(=O)C2CCC(CNS(=O)(=O)c3ccc(Br)s3)CC2)c1 (centres undefined)	/	/	/	/	19
Cc1csc(=O)n1CCC(=O)OC(C)C(=O)Nc1ccc(N2CCOCC2)cc1 (centres undefined)	-1	-4	7	-1	-5
Cc1cn2c(=O)cc(COC(=O)c3cccc(NC(=O)c4ccc(C(C)(C)C)cc4)c3)nc2s1	1	/	/	/	6
OC(CNCC#Cc1ccccc1)c1ccccc1 (centres undefined)	20	39*	1	-11	-5
COc1ccc(NC(=O)NCCn2nnc3cc(S(=O)(=O)N(C)C)ccc32)cc1	/	/	/	/	-1
CCc1ccc(NC(=O)CN2C(=O)C(c3ccc(Cl)cc3)=NC23CCCCC3)cc1	0	/	/	/	4
Clc1cccc(N2CCN(CCNc3nc4ccccc4n4cnnc34)CC2)c1	4	42*	3	-16	-21
CCCOc1ccc(NC(=O)CC2C(=O)N(CC)C(=S)N2CCCN2CCN(Cc3ccccc3)CC2)cc1 (centres undefined)	0	33*	?	-16	/
Cc1ccc(C(=O)Nc2ccc(C(F)(F)F)n(C)c2=O)cc1	0	7	-6	-2	32*
OC(CNCC1CCCO1)COc1ccc(OCC(O)CNCC2CCCO2)cc1 (centres undefined)	0	-7	-2	-17	43*
O=C(CN(C(=O)c1csnn1)c1ccccc1F)NCc1ccc2c(c1)OCO2	0	-42	-3	-13	1
OC(COCc1cccs1)CN1CCN(c2ccccc2Cl)CC1 (centres undefined)	/	/	3	-31	-24

High-throughput results (PubChem)
